Results from PubChem BioAssay (Tox21).
Inconclusive results are not listed. The source made the active and inactive calls. Unless noted, calls follow the shape of the dose curve; as a rule, active = well fitted curve in the direction sought with a large enough effect in the repeat runs; inconclusive = weak or mixed curves; inactive = flat fitted curve, though single readings scatter.

Columns and labels:
[1] = qHTS assay to test for compound auto fluorescence at 535 nm (green) in HEK293 cells (AID 720680)
[2] = qHTS assay to test for compound auto fluorescence at 460 nm (blue) in HEK293 cell free culture (AID 720681)
In short: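 Compounds were added to cell-free DMEM with 10% FBS and fluorescence read directly. The blue channel used 405 nm excitation and 460 nm emission, with triamterene as the reference fluorophore.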

[3] = qHTS assay to test for compound auto fluorescence at 535 nm (green) in HEK293 cell free culture (AID 720682)
In short: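 Green-label autofluorescence (485 nm excitation, 535 nm emission) measured on compound added to cell-free culture medium (DMEM, 10% FBS). Output is expressed relative to fluorescein.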

[4] = qHTS assay to test for compound auto fluorescence at 590 nm (red) in HEK293 cell free culture (AID 720683)
In short: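 Cell-free wells of DMEM with 10% FBS received compound, and intrinsic fluorescence was read at excitation/emission 540/590 nm. Values expressed as equivalence to Rose Bengal sodium.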

[5] = qHTS assay to test for compound auto fluorescence at 460 nm (blue) in HepG2 cell free culture (AID 720685)
In short: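 Cell-free plates of MEM plus 10% FBS received 23 nL compound or DMSO vehicle; blue-channel (405/460 nm) intensity scored against triamterene as reference fluorophore.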

[6] = qHTS assay to test for compound auto fluorescence at 460 nm (blue) in HepG2 cells (AID 720687)
In short: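 HepG2 cells in MEM with 10% FBS, attached overnight at 37 C, were exposed to compound or DMSO for 1 hr at 37 C, 5% CO2. Blue fluorescence was read at 405/460 nm, with triamterene as reference fluorophore.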

[7] = target: Glucocorticoid receptor (Homo sapiens) (UniProt P04150); experiment: qHTS assay to identify small molecule agonists of the glucocorticoid receptor (GR) signaling pathway (AID 720691; active = well fitted activation curve with a large enough effect in the signal ratio in the repeat runs, not every such curve was filed as active; the % refers to the signal ratio)
In short: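 Measures GR pathway activation through a GRE-beta-lactamase reporter stably integrated in HeLa cells, with 18 h compound treatment at 37 C and fluorescence detection using a FRET substrate.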

[8] = target: Glucocorticoid receptor (Homo sapiens) (UniProt P04150); experiment: qHTS assay to identify small molecule antagonists of the glucocorticoid receptor (GR) signaling pathway (AID 720692; active = well fitted inhibition curve with a large enough effect in the signal ratio in the repeat runs, not every such curve was filed as active; the % refers to the signal ratio; also: potency is read from the fitted curve at half-maximal effect)
In short: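 Tox21 10K library screened in concentration-response for blockade of dexamethasone (5 nM final)-induced GRE-bla reporter activity in HeLa cells; 18 h treatment, fluorescence read.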

[9] = qHTS assay to test for compound auto fluorescence at 535 nm (green) in HepG2 cell free culture (AID 720686)
[10] = qHTS assay to test for compound auto fluorescence at 590 nm (red) in HepG2 cell free culture (AID 720684)
In short: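 Auto fluorescence equivalency versus Rose Bengal sodium, red channel Ex/Em 540/590 nm; compounds in cell-free MEM/10% FBS; DMSO vehicle control.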
% is scaled to controls: 0 for no effect and ±100 for the full control effect.

Glucocorticoid receptor (Homo sapiens), sequence (P04150 whole entry, looked up): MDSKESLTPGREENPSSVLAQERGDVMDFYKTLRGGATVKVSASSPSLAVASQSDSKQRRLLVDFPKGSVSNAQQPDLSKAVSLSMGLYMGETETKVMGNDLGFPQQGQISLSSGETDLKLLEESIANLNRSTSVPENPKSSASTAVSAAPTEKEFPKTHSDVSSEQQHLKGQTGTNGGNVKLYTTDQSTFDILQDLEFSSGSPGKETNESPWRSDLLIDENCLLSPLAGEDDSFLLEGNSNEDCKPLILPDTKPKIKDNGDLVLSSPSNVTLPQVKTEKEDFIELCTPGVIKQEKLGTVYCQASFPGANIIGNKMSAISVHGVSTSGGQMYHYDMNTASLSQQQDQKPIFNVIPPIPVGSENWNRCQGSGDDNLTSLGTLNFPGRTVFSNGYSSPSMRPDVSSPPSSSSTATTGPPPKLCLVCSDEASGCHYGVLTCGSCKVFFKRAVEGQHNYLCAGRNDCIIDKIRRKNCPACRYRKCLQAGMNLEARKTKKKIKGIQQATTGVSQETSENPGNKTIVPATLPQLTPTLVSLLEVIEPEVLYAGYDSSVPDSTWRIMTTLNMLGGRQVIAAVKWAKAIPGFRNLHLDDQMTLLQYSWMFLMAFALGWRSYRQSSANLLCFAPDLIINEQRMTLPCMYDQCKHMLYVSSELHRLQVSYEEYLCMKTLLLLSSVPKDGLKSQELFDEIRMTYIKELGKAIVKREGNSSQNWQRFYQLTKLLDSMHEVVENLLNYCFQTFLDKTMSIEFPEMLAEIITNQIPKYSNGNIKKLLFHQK

Cc1ncsc1CCCl
inactive: outcome [1] | outcome [2] | outcome [3] | outcome [4] | outcome [5] | outcome [6] | outcome [7] | Potency [8]

O=C(NCO)NCO
inactive: outcome [1] | outcome [2] | outcome [3] | outcome [4] | outcome [5] | outcome [9] | outcome [6] | outcome [7] | Potency [8]

NC(=O)c1cc([N+](=O)[O-])cc([N+](=O)[O-])c1
inactive: outcome [1] | outcome [3] | outcome [4] | outcome [10] | outcome [5] | outcome [9] | outcome [6]

Nc1n[nH]c(N)n1
inactive: outcome [1] | outcome [2] | outcome [3] | outcome [4] | outcome [5] | outcome [9] | outcome [6] | outcome [7] | Potency [8]

CC(C)[N+](=O)[O-]
inactive: outcome [1] | outcome [2] | outcome [3] | outcome [4] | outcome [5] | outcome [9] | outcome [6] | outcome [7] | Potency [8]

[As]#[In]
inactive: outcome [1] | outcome [2] | outcome [3] | outcome [4] | outcome [5] | outcome [9] | outcome [6] | outcome [7] | Potency [8]

Cc1coc2c1CCC(C)C2 (stereo not given)
inactive: outcome [1] | outcome [2] | outcome [3] | outcome [4] | outcome [5] | outcome [9] | outcome [6] | outcome [7]

Nc1c(Br)cc([N+](=O)[O-])cc1[N+](=O)[O-]
inactive: outcome [1] | outcome [2] | outcome [3] | outcome [4] | outcome [5] | outcome [9] | outcome [6]

COC(=O)c1ccccc1S(=O)(=O)NC(=O)N(C)c1nc(C)nc(OC)n1
inactive: outcome [1] | outcome [2] | outcome [3] | outcome [4] | outcome [5] | outcome [9] | outcome [6] | outcome [7] | Potency [8]

COc1ccc2c(c1OC)CN1CCc3cc4c(cc3C1C2)OCO4 (stereo not given)
inactive: fluorescence, % of fluorescein [1] -0.0571% [at 18.6 µM] | fluorescence, % of fluorescent control [2] 0.288% [at 18.6 µM] | activity change [3] -0.0423% [at 18.6 µM] | fluorescence, % of fluorescent control [4] 0.155% [at 18.6 µM] | fluorescence, % of fluorescent control [5] -0.0388% [at 18.6 µM] | fluorescence, % of fluorescein control [9] 0.0175% [at 18.6 µM] | fluorescence, % of fluorescent control [6] 0.229% [at 18.6 µM] | outcome [7] | Potency [8]

O=NN1CCN(N=O)CC1
inactive: outcome [1] | outcome [3] | outcome [4] | outcome [10] | outcome [5] | outcome [9] | outcome [6]

COc1cccc2c1cc([N+](=O)[O-])c1c(C(=O)O)cc3c(c12)OCO3
active: Potency [8] 13.8 µM
inactive: outcome [1] | outcome [2] | outcome [3] | outcome [4] | outcome [5] | outcome [9] | outcome [6]

CC1=C(C(=O)Nc2ccccc2)S(=O)(=O)CCO1
active: Potency [8] 48.9 µM
inactive: outcome [1] | outcome [2] | outcome [3] | outcome [4] | outcome [5] | outcome [9] | outcome [6]

N#CCBr
inactive: outcome [1] | outcome [2] | outcome [3] | outcome [4] | outcome [5] | outcome [9] | outcome [6] | Potency [8]

ClCC(Cl)(Cl)Cl
inactive: outcome [1] | outcome [2] | outcome [3] | outcome [4] | outcome [5] | outcome [9] | outcome [6] | outcome [7] | Potency [8]

O=C1OC(c2ccc(O)c(S(=O)(=O)O)c2)(c2ccc(O)c(S(=O)(=O)O)c2)c2c(Br)c(Br)c(Br)c(Br)c21
inactive: outcome [1] | outcome [2] | outcome [3] | outcome [4] | outcome [5] | outcome [9] | outcome [6] | outcome [7]

CCC(C)n1c(=O)[nH]c(C)c(Br)c1=O (stereo not given)
inactive: outcome [1] | outcome [2] | outcome [3] | outcome [4] | outcome [5] | outcome [9] | outcome [6]

Cc1nnc2n1-c1sc(CCC(=O)N3CCOCC3)cc1C(c1ccccc1Cl)=NC2
inactive: outcome [1] | outcome [2] | outcome [3] | outcome [4] | outcome [5] | outcome [9] | outcome [6] | Potency [8]

N#CC(O)c1ccccc1 (stereo not given)
inactive: outcome [1] | outcome [2] | outcome [3] | outcome [4] | outcome [5] | outcome [9] | outcome [6] | outcome [7] | Potency [8]

CSc1nc(N=[N+]=[N-])nc(NC(C)C)n1
inactive: outcome [1] | outcome [2] | outcome [3] | outcome [4] | outcome [5] | outcome [9] | outcome [6]

Cc1nc(N)nc(N)n1
inactive: outcome [1] | outcome [2] | outcome [3] | outcome [4] | outcome [5] | outcome [9] | outcome [6] | outcome [7]

ClCCOCOCCCl
inactive: outcome [1] | outcome [2] | outcome [3] | outcome [4] | outcome [5] | outcome [9] | outcome [6] | outcome [7] | Potency [8]
